In PubChem BioAssay (EPA / NIEHS):
Inconclusive results are not listed. Activity calls are given as the source filed them. The calls were made as follows, unless noted: active = hit-call score of the fitted dose curve at least 0.9, where 1 is the maximum; inconclusive = response in the unintended direction; inactive = score below 0.9.

Tested on: not listed separately
Assay: TOX21_PR_LUC_Followup_Agonist_viability: Viability Assessment in the Tox21 HEK293 Progesterone Receptor (PR) Agonism Luciferase Follow-Up Assay (AID 2283941);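 also: loss of signal means cytotoxicity so actives lower viability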
How it was run: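 Multiplexed viability endpoint of the PR agonist luciferase follow-up: HEK293-PR-A-luc cells treated 16 h at 37C, with viability scored as decrease in CellTiter-Glo ATP signal.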

Compound	outcome	AC50
CC(=O)[C@H]1[C@H](C#N)C[C@H]2[C@@H]3CC=C4C[C@@H](O)CC[C@]4(C)[C@H]3CC[C@@]21C	inactive	
CCC(=O)Oc1ccc(/C(CC)=C(\CC)c2ccc(OC(=O)CC)cc2)cc1	inactive	
C[C@]12C=CC(=O)C=C1CC[C@@H]1[C@@H]2[C@@H](O)C[C@@]2(C)[C@H]1CC[C@]2(O)C(=O)CO	inactive	
Nc1ccc(-c2ccc(F)cc2)cc1	inactive	
CC(C)(c1cc(Br)c(OCCO)c(Br)c1)c1cc(Br)c(OCCO)c(Br)c1	inactive	
C#CC1(O)CC[C@H]2[C@@H]3CCC4=CCCC[C@@H]4[C@H]3CC[C@@]21C (stereo partly specified)		72.7 µM (active)
CCOC(=O)c1ccccc1C(=C1C=C(Br)C(=O)C(Br)=C1)c1cc(Br)c(O)c(Br)c1	inactive	
Cc1ccc(C(C)c2ccc(C)c(C)c2)cc1C	inactive	
COc1ccc(C(Cl)=C(c2ccc(OC)cc2)c2ccc(OC)cc2)cc1	inactive	

Molecular target: Thyroid hormone receptor alpha (Rattus norvegicus) + Thyroid hormone receptor beta (Rattus norvegicus) (UniProt P18113+P63059)
Assay: TOX21_TR_LUC_GH3_Antagonist_Followup: Tox21 GH3 Thyroid Hormone Receptor Antagonism Luciferase Follow-Up Assay (AID 2283942)
How it was run: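 Loss of T3-driven (1.0 nM final) reporter activity in GH3 cells was read by ONE-Glo luminescence after 24 h incubation at 37C; 15-point compound series spanned 92 uM to 5nM final, 1,500 cells/well.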

Compound	outcome	AC50
COCc1c(C(C)C)nc(C(C)C)c(/C=C/[C@@H](O)C[C@@H](O)CC(=O)O)c1-c1ccc(F)cc1	inactive	
c1cc(N(CC2CO2)CC2CO2)ccc1OCC1CO1 (stereo unspecified)		60.9 µM (active)
N=c1ccn2c(n1)O[C@H]1[C@H](O)[C@@H](CO)O[C@H]12	inactive	
Oc1ccc(Cl)cc1Cc1cc(Cl)ccc1O		18.7 µM (active)
COc1ccc(C(Cl)=C(c2ccc(OC)cc2)c2ccc(OC)cc2)cc1	inactive	

Molecular target: THRA (gene 7067) (UniProt P10827)
Sequence (P10827 whole entry, looked up): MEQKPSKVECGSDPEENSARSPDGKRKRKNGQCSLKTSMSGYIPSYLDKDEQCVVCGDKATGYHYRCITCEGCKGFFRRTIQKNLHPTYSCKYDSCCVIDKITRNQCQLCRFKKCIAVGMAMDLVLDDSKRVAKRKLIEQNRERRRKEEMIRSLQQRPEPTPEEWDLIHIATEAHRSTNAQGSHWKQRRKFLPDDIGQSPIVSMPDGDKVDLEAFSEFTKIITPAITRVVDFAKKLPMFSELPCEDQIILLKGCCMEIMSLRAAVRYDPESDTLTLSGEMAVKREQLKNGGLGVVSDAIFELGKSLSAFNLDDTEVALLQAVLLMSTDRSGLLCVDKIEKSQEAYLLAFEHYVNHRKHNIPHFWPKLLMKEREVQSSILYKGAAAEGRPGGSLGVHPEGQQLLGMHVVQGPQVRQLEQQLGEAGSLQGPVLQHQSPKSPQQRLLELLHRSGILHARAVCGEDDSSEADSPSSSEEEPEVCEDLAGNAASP
Assay: TOX21_TRA_COA_Agonist_Followup_ratio: Tox21 Thyroid Hormone Receptor alpha Agonism through Coactivator Recruitment Follow-Up Assay, Ratio (AID 2283948; active = hit-call score of the fitted dose curve at least 0.9, where 1 is the maximum; inactive = score below 0.9)
How it was run: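 Follow-up specificity assay in which TRα ligand-binding domain, expressed as a GST fusion, recruits a fluorescein-labelled SRC-2 peptide. Energy transfer from a terbium anti-GST antibody gives the acceptor/donor ratio, fitted upward relative to DMSO.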

Compound	outcome	AC50
CCCCCCC(O)CO (stereo unspecified)	inactive	
C[Si](C)O[Si](C)(C)O[Si](C)(C)O[Si](C)C	inactive	
NC(CO)(CO)CO		40.6 µM (active)

Molecular target: THRA (gene 7067) (UniProt P10827)
Assay: TOX21_TRA_COA_Antagonist_Followup_ratio: Tox21 Thyroid Hormone Receptor alpha Antagonism through Coactivator Recruitment Follow-Up Assay, Ratio (AID 2283953)
How it was run: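 GST-TRα LBD 2.5 nM, BSA 0.10%, + cpd; then FITC-SRC-2 peptide 200 nM + Tb-anti-GST Ab 2 nM. TR-FRET ratio 520/495 nm. Norm: DMSO = 0%, T3 = 100%.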

Compound	outcome
COCc1c(C(C)C)nc(C(C)C)c(/C=C/[C@@H](O)C[C@@H](O)CC(=O)O)c1-c1ccc(F)cc1	inactive
c1cc(N(CC2CO2)CC2CO2)ccc1OCC1CO1 (stereo unspecified)	inactive
Cc1oncc1C(=O)Nc1ccc(C(F)(F)F)cc1	inactive
Oc1ccc(Cl)cc1Cc1cc(Cl)ccc1O	inactive

Molecular target: THRB (gene 7068) (UniProt P10828)
Sequence (P10828 whole entry, looked up): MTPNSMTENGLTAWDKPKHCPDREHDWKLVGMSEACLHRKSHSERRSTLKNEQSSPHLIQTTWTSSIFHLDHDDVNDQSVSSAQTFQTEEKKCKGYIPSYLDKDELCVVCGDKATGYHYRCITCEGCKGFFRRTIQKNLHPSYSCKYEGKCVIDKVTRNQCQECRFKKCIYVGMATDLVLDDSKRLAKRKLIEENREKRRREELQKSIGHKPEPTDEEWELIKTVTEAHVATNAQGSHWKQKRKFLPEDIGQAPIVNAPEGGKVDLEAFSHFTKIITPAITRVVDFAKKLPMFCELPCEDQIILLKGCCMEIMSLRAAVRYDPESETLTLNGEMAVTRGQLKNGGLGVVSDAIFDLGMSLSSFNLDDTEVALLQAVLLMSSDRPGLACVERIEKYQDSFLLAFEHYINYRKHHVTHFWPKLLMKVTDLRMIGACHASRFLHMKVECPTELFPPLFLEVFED
Assay: TOX21_TRB_BLA_Antagonist_Followup_ratio: Tox21 Thyroid Hormone Receptor beta Antagonism Beta-lactamase (BLA) Follow-Up Assay, Ratio (AID 2283958)
How it was run: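 Cells were plated and allowed to attach for 5 h, then dosed with compounds in DMSO at 11 concentrations for 18 h at 37C. Beta-lactamase reporter activity was measured via CCF4-AM FRET as the 460:530 nm ratio.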

Compound	outcome	AC50
COCc1c(C(C)C)nc(C(C)C)c(/C=C/[C@@H](O)C[C@@H](O)CC(=O)O)c1-c1ccc(F)cc1	inactive	
c1cc(N(CC2CO2)CC2CO2)ccc1OCC1CO1 (stereo unspecified)	inactive	
N=c1ccn2c(n1)O[C@H]1[C@H](O)[C@@H](CO)O[C@H]12	inactive	
Cc1oncc1C(=O)Nc1ccc(C(F)(F)F)cc1	inactive	
Oc1ccc(Cl)cc1Cc1cc(Cl)ccc1O		38.3 µM (active)
COc1ccc(C(Cl)=C(c2ccc(OC)cc2)c2ccc(OC)cc2)cc1	inactive	

Tested on: not listed separately
Assay: TOX21_TRB_BLA_Antagonist_Followup_viability: Viability Assessment in the Tox21 Thyroid Hormone Receptor beta Antagonism Beta-lactamase (BLA) Follow-Up Assay (AID 2283961)
How it was run: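 TRβ-bla HEK293T (human TRβ LBD fused to GAL4 DBD), 3,000 cells/well, 2% charcoal-stripped FBS, phenol red-free medium; 18 h compound exposure, 37C; CellTiter-Glo 30 min RT; luminescence, loss-of-signal readout.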

Compound	outcome	AC50
COCc1c(C(C)C)nc(C(C)C)c(/C=C/[C@@H](O)C[C@@H](O)CC(=O)O)c1-c1ccc(F)cc1	inactive	
c1cc(N(CC2CO2)CC2CO2)ccc1OCC1CO1 (stereo unspecified)	inactive	
N=c1ccn2c(n1)O[C@H]1[C@H](O)[C@@H](CO)O[C@H]12	inactive	
Cc1oncc1C(=O)Nc1ccc(C(F)(F)F)cc1	inactive	
Oc1ccc(Cl)cc1Cc1cc(Cl)ccc1O		23.5 µM (active)
COc1ccc(C(Cl)=C(c2ccc(OC)cc2)c2ccc(OC)cc2)cc1	inactive	

Molecular target: THRB (gene 7068) (UniProt P10828)
Assay: TOX21_TRB_COA_Agonist_Followup_ratio: Tox21 Thyroid Hormone Receptor beta Agonism through Coactivator Recruitment Follow-Up Assay, Ratio (AID 2283963; active = hit-call score of the fitted dose curve at least 0.9, where 1 is the maximum; inactive = score below 0.9)
How it was run: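 Signal is the 520/495 nm emission ratio (excitation 340 nm), scaled between DMSO-only wells as 0% and T3 wells as 100%. It reflects fluorescein-labeled SRC-2 peptide recruitment to GST-TRβ ligand-binding domain detected via terbium anti-GST antibody.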

Compound	outcome
CCCCCCC(O)CO (stereo unspecified)	inactive
C[Si](C)O[Si](C)(C)O[Si](C)(C)O[Si](C)C	inactive
NC(CO)(CO)CO	inactive

Molecular target: THRB (gene 7068) (UniProt P10828)
Assay: TOX21_TRB_COA_Antagonist_Followup_ratio: Tox21 Thyroid Hormone Receptor beta Antagonism through Coactivator Recruitment Follow-Up Assay, Ratio (AID 2283967)
How it was run: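 Coactivator recruitment to the GST-tagged TRb ligand-binding domain (5.0 nM) was read as the 520/495 nm TR-FRET ratio, using 200 nM fluorescein SRC-2 peptide and 2 nM terbium anti-GST. Scaled between DMSO and T3 wells; loss of signal fitted.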

Compound	outcome	AC50
COCc1c(C(C)C)nc(C(C)C)c(/C=C/[C@@H](O)C[C@@H](O)CC(=O)O)c1-c1ccc(F)cc1	inactive	
c1cc(N(CC2CO2)CC2CO2)ccc1OCC1CO1 (stereo unspecified)	inactive	
N=c1ccn2c(n1)O[C@H]1[C@H](O)[C@@H](CO)O[C@H]12	inactive	
Cc1oncc1C(=O)Nc1ccc(C(F)(F)F)cc1	inactive	
Oc1ccc(Cl)cc1Cc1cc(Cl)ccc1O		38.3 µM (active)

Molecular target: Retinoic acid receptor RXR-alpha (Homo sapiens) (UniProt P19793)
Sequence (P19793 whole entry, looked up): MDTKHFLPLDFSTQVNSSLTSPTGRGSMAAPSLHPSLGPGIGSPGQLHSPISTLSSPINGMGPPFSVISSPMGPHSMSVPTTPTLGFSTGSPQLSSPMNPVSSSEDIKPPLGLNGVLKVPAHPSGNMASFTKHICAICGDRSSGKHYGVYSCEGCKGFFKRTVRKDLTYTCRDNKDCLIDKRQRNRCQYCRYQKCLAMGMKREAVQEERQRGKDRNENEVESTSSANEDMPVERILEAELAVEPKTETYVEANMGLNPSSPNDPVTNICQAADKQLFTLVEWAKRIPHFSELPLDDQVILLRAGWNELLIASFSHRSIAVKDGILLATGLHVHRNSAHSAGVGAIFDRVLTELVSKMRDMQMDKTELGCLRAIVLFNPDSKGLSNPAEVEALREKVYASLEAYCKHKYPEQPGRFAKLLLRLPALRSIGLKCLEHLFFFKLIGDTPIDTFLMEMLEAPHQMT
Assay: TOX21_TR_RXR_BLA_Agonist_Followup_ratio: Tox21 Thyroid Hormone Receptor beta Retinoid X Receptor alpha (RXRa) Agonism Beta-lactamase (BLA) Follow-Up Assay, Ratio (AID 2283968)
How it was run: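 Cells were first allowed to attach for 5 h, after which compounds in DMSO were pinned at 11 concentrations and incubated 16 h at 37C. LiveBLAzer CCF4-AM substrate was then added for 2 h at room temperature before reading 460 and 530 nm fluorescence.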

Compound	outcome
CCCCCCC(O)CO (stereo unspecified)	inactive
C[Si](C)O[Si](C)(C)O[Si](C)(C)O[Si](C)C	inactive
NC(CO)(CO)CO	inactive

Tested on: not listed separately
Assay: TOX21_TR_RXR_BLA_Agonist_Followup_viability: Viability Assessment in the Tox21 Thyroid Hormone Receptor beta Retinoid X Receptor alpha (RXRa) Agonism Beta-lactamase (BLA) Follow-Up Assay (AID 2283970)
How it was run: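 Viability counter-screen run alongside the RXRa bla follow-up: HEK293T reporter cells were treated for 16h at 37C in stripped-serum medium, then ATP was quantified by luciferase-coupled CellTiter-Glo. Decreased signal relative to DMSO marked cytotoxicity.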

Compound	outcome
CCCCCCC(O)CO (stereo unspecified)	inactive
C[Si](C)O[Si](C)(C)O[Si](C)(C)O[Si](C)C	inactive
NC(CO)(CO)CO	inactive

Molecular target: Retinoic acid receptor RXR-alpha (Homo sapiens) (UniProt P19793)
Assay: TOX21_TR_RXR_BLA_Antagonist_Followup_ratio: Tox21 Thyroid Hormone Receptor beta Retinoid X Receptor alpha (RXRa) Antagonism Beta-lactamase (BLA) Follow-Up Assay, Ratio (AID 2283972)
How it was run: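 HEK293T RXRa-bla, 2% charcoal-stripped FBS medium, 16 h compound exposure at 37C, qHTS 11 conc x3. CCF4 FRET ratio ch2/ch1 (460:530), DMSO = baseline, loss-of-signal fit.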

Compound	outcome	AC50
Cc1oncc1C(=O)Nc1ccc(C(F)(F)F)cc1	inactive	
Oc1ccc(Cl)cc1Cc1cc(Cl)ccc1O		38.3 µM (active)
COc1ccc(C(Cl)=C(c2ccc(OC)cc2)c2ccc(OC)cc2)cc1	inactive	

Tested on: not listed separately
Assay: TOX21_TR_RXR_BLA_Antagonist_Followup_viability: Viability Assessment in the Tox21 Thyroid Hormone Receptor beta Retinoid X Receptor alpha (RXRa) Antagonism Beta-lactamase (BLA) Follow-Up Assay (AID 2283979)
How it was run: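 Follow-up compounds (11 concentrations, triplicate) were incubated 16 h at 37C/5% CO2 with HEK293T RXRa-bla cells seeded at 2,500/well in charcoal-stripped-serum medium. ATP content by CellTiter-Glo luminescence gave viability; curves fitted in both directions against DMSO.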

Compound	outcome	AC50
COCc1c(C(C)C)nc(C(C)C)c(/C=C/[C@@H](O)C[C@@H](O)CC(=O)O)c1-c1ccc(F)cc1	inactive	
c1cc(N(CC2CO2)CC2CO2)ccc1OCC1CO1 (stereo unspecified)	inactive	
N=c1ccn2c(n1)O[C@H]1[C@H](O)[C@@H](CO)O[C@H]12	inactive	
Cc1oncc1C(=O)Nc1ccc(C(F)(F)F)cc1	inactive	
Oc1ccc(Cl)cc1Cc1cc(Cl)ccc1O		5.34 µM (active)
COc1ccc(C(Cl)=C(c2ccc(OC)cc2)c2ccc(OC)cc2)cc1	inactive	

Tested on: DIO1 (gene 1733)
Assay: CCTE_GLTED_hDIO1: CCTE's human Deiodinase 1 (DIO1) Inhibition Assay, Great Lakes Toxicology and Ecology Division (GLTED) Lab (AID 2283987);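 also: isolated human DIO1 enzyme in a cell-free setup rather than cells; enzyme activity read as free iodide liberated from substrate via Sandell-Kolthoff colorimetry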
How it was run: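 Inhibition of human deiodinase 1 is scored as reduced iodide liberation after a 3 h enzyme–chemical incubation, detected colorimetrically by the Sandell-Kolthoff reaction against DMSO controls.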

Compound	AC50
O=S(=O)(O)c1ccccc1C=Cc1ccc(-c2ccc(C=Cc3ccccc3S(=O)(=O)O)cc2)cc1	100 µM (active)
Cc1ccc(N/N=c2\c(=O)cc/c(=N/Nc3ccc(S(=O)(=O)O)cc3)c2=O)c(C)c1	46.6 µM (active)
CCCCCCCCCCCCCOP(=O)(O)O	91 µM (active)
Oc1ccc(Cl)cc1Cc1cc(Cl)ccc1O	99.8 µM (active)
CCCCCCCC/C=C\CCCCCCCC(=O)O	74 µM (active)
